Compounds with a hit are over-represented: about 4.9% of the library has one in this group of screens.
HSP90 refold inh = blocks HSP90-mediated luciferase refolding in reticulocyte lysate; Rabbit reticulocyte lysate, luciferase refolding luminescence, 3 h; 290,000 tested, 0.91% active; AID 1789; inhibition, % at 5.6 µM;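 active means inhibition above the screen-wide mean plus 3 SD, computed separately per campaign, cut at about 16% in these data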;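 further: 0% = DMSO wells and 100% = 60 µM geldanamycin wells; inhibitors lower the luminescence because luciferase stays unfolded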
HSF1 inh = HSF1 inhibition. NIH3T3-HGL HSE-luciferase, MG132-induced, luminescence 8 h; stronger effect = lower value. activity change, negative = inhibition, % at 7.5 µM (by protocol). 300,000 tested, 0.77% active. AID 2098;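 active means more than half of replicate wells show activity change below -50%, luminescence cut by over half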;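 further: luciferase reports HSF-1 transcriptional activity via heat shock element; 0% = median of DMSO wells and -100% = zero luminescence signal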
Platelet DG rel = modulates dense granule release in human platelets; inhibition, %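 (compounds screened at 7.5 µM in platelet-rich plasma)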; 300,000 tested, 0.22% active; human platelet-rich plasma, SFLLRN dense granule ATP release, luminescence;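 active means mean replicate score, as percent of positive control, at or above 50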
dFosB act = activators of mouse delta FosB homodimer; purified delta FosB, TAMRA-CDK5 oligo fluorescence polarization; percent of positive-control signal above neutral wells; P13346; 340,000 tested, 0.99% active; activation, % at 25 µM;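 active means mean activation above about 17%, with every replicate also reaching it, limit read from the data, passing the limit was not always enough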
Target sequence (P13346 whole entry, looked up): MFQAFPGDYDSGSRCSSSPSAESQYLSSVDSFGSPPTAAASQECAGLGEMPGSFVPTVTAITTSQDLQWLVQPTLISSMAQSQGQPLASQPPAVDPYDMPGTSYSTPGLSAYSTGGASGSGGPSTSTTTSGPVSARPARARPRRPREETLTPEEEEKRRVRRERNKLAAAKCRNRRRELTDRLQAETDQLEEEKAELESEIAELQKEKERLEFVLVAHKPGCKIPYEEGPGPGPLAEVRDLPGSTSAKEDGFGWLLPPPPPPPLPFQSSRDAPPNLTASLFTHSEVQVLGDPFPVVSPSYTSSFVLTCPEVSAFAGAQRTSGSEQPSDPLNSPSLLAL
HSF-1 act = increases HSF-1 driven luciferase reporter signal; NIH3T3-HGL HSF-1 luciferase reporter, MG132, 8 h; 100% = twice DMSO control signal; activation, % at 9 µM; 300,000 tested, 1.7% active; AID 504408;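 active means mean replicate activation of at least 50% with a set share of replicates each reaching 50%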;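 further: 0% = median of the neutral control wells and 100% = twice that signal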
MPTP block = permeability transition pore inhibition | inhibition, % at 10 µM | AID 602449 | 360,000 tested, 1.4% active | isolated mouse mitochondria, Ca2+ swelling absorbance, 30 min;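 active means inhibition of 50% or more, scaled per plate between neutral and stimulator controls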;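 further: 0% = DMSO wells given calcium and 100% = 1 mM EGTA wells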
Rh123 counter = membrane potential counter-screen of mitochondrial pore inhibitors; AID 624504; shares compounds with MPTP block; 5,000 tested, 78% active; isolated mitochondria, Rhodamine 123 fluorescence; inhibition, % at 10 µM; in the data active means inhibition above about 22%;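 further: 0% = DMSO vehicle and 100% = positive control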
MPTP swell DR = dose response confirmation of mitochondrial permeability transition pore inhibitors; AID 651561; IC50, µM; 780 tested, 58% active; isolated mitochondria swelling, absorbance; shares compounds with MPTP block; in the data active means IC50 below about 20 µM
MPTP counter DR = active in counter-screen for permeability transition pore inhibitors; shares compounds with MPTP block; isolated mitochondria counterscreen, fluorescence read-out; IC50, µM; 780 tested, 49% active; in the data active means IC50 below about 80 µM
An asterisk follows results filed as active; / = not tested or not shown.

SMILES | HSP90 refold inh | HSF1 inh | Platelet DG rel | dFosB act | HSF-1 act | MPTP block | Rh123 counter | others
COc1ccc(-c2cc(C(=O)Nc3ccc(F)cc3F)no2)cc1 | 3 | 7 | 5 | -2 | 18 | 4 | /
CCOC(=O)C1CCCN(S(=O)(=O)c2ccc(S(=O)(=O)N3CCCC3)cc2)C1 (stereo unspecified) | / | -3 | 6 | 11 | 4 | 62* | 74*
O=c1[nH]c(=O)c2[nH]c(=S)n(-c3ccccc3)c2[nH]1 | / | / | / | 7 | / | -1 | /
Cc1ccc(Cl)cc1NC(=O)c1cc2ccccc2cc1O | 2 | 5 | -11 | -15 | -9 | 99* | 74*
O=C(CCN1C(=O)/C(=C\c2ccccc2)SC1=S)Nc1ccc(C(=O)O)cc1 | 2 | 2 | -5 | -1 | 41 | 0 | /
CCOC(=O)N1CCC(NC(=O)C2CCCN(Cc3nc(-c4cccc(Cl)c4)oc3C)C2)CC1 (stereo unspecified) | 0 | -2 | 17 | -14 | -7 | 94* | 51*
CC1(C)NC(=O)N(CCCCOc2ccccc2[N+](=O)[O-])C1=O | 2 | -4 | 0 | / | 14 | / | /
CCOC(=O)c1sc(NC(=O)CSc2nc3c(cc2C#N)CCCCC3)c(C#N)c1C | -1 | -5 | 7 | 0 | -4 | 91* | 4 | MPTP swell DR=>100;MPTP counter DR=9.8*
CSc1ccccc1C(=O)NCCCn1ccnc1 | 0 | -11 | 4 | 3 | -4 | 0 | /
CN(/N=C/c1cc([N+](=O)[O-])ccc1O)c1ccccc1 | -3 | 5 | 0 | 2 | 3 | 57* | 66*
Oc1c(Cl)cc(Cl)cc1CNc1ccccn1 | 4 | 15 | 6 | -5 | 33 | 2 | /
CC[C@@H](C(=O)[C@@H](C)[C@@H](O)[C@H](C)CCc1ccc(C)c(O)c1C(=O)O)[C@H]1O[C@](CC)([C@H]2CC[C@](O)(CC)[C@H](C)O2)C[C@@H]1C | -6 | 32 | 0 | -18 | 38 | 104* | 84*
CCN(CC)S(=O)(=O)c1cccc(NN=c2c(=O)c3ccccc3c2=O)c1 | 0 | 1 | 19 | 2 | 2 | 4 | /
CCOC(=O)[C@@H]1[C@H]2COc3ccccc3[C@H]2N2C(=O)N(c3ccc(C(F)(F)F)cc3)C(=O)[C@]12C | 0 | 0 | 1 | -3 | -4 | 95* | 118*
O=C(CNC(=O)c1ccccc1)NCC(=O)OCC(=O)c1ccc(F)cc1 | 2 | -2 | 9 | 1 | 3 | 1 | /
C=CCNCCCOc1ccc(C)cc1Br | 2 | -1 | -6 | -4 | 13 | 81* | 2 | MPTP swell DR=15*;MPTP counter DR=>80
Cc1ccccc1CN1CCN(S(=O)(=O)c2ccc(F)cc2)CC1 | -1 | 4 | 4 | 1 | -17 | 0 | /
CCOc1ccc(OCc2cccc(C(=O)Nc3ccc(CN4CCCCC4)cc3)c2)cc1 | 5 | -37 | -3 | -28 | -41 | 87* | -12 | MPTP swell DR=2.4*;MPTP counter DR=43*
COc1cccc(C(C(=O)NCc2ccccc2)N(C(=O)c2csnn2)C2CC2)c1 (stereo unspecified) | 1 | -4 | 3 | 4 | -15 | -1 | /
CC(C)Oc1cc(F)ccc1-c1cc(C(=O)NCc2cccnc2)[nH]n1 | / | / | / | / | / | -2 | /
Cc1oc(S(=O)(=O)N2CCCCC2)cc1NC(=O)Nc1ccccc1 | 4 | 9 | -10 | -6 | -2 | 51* | 54*
C=CC[n+]1c(-c2ccc(OC)cc2)csc1NNC(=O)Nc1ccccc1 | 3 | 26 | -3 | -12 | 54* | 71* | 59*
COc1cc(OC)c(S(=O)(=O)Nc2ccc(C(=O)O)cc2)cc1S(=O)(=O)Nc1ccc(C(=O)O)cc1 | -4 | 4 | 7 | 3 | 8 | -2 | /
CCOC(=O)c1sc(NC(=O)c2ccc(S(=O)(=O)N(C)C)cc2)cc1C | -1 | 2 | 7 | -9 | 2 | 33 | /
Cc1nc2ccccc2n1Cc1ccc(Br)cc1 | / | -7 | -1 | 2 | -10 | 93* | 96*
CN1C(=S)SC(N(O)C(=O)Nc2ccc(Cl)c(Cl)c2)C1(C)C (stereo unspecified) | 10 | 0 | 6 | 1 | -1 | 98* | 86*

Screens: PubChem, several laboratories
